The whole screen tested about 2,400 compounds, of which about 700 (29%) were called active.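 Rule for the calls: active = inhibition of at least 50%; inactive = the rest.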 Not all results are given here.

In PubChem BioAssay AID651997 (Sanford-Burnham Center for Chemical Genomics, 2013) one finds inhibition data, which are given here for 20 compounds.

Chain of G-protein coupled receptor 183 (Homo sapiens) (P32249 whole entry, looked up): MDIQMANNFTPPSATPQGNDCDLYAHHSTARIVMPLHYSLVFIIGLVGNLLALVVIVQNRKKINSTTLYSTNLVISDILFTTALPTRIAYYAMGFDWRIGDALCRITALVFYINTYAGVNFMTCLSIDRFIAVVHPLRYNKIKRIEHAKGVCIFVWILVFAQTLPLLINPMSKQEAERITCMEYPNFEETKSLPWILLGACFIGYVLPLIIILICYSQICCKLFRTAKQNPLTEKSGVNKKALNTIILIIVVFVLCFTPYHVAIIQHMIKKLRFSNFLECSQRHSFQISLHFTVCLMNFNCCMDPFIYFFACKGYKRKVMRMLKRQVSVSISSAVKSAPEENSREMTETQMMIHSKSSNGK

This assay concerns the target G-protein coupled receptor 183 (Homo sapiens) (UniProt P32249). Briefly: repeat testing of EBI2 arrestin blockers – cell-based, single concentration, luminescence, 7a,25-OHC stimulation, confirmation (AID 651997). To be noted: EBI2 beta-arrestin luminescence, 7a,25-OHC antagonism; at 5 µM; stronger effect = higher value.
As to `COc1cccc(NC(=O)Cn2c3ccccc3c3nc4n(c(=O)c32)CCS4)c1`, the inhibition (usually how much of the control response was suppressed) was 30.1% (inactive).

With `CN(Cc1ccc(F)cc1)C(=O)COc1ccc2ccccc2c1`, the inhibition is 84% (active).

Consider `Cc1cccc(N=C2NC(=O)/C(=C/c3cn(C)c4ccccc34)S2)c1`, for which the inhibition was 33.9% (inactive).

For the compound `Cc1cc(C)cc(Oc2nc3c(C)cccn3c(=O)c2/C=C(\C#N)C(=O)NC2CCS(=O)(=O)C2)c1` (stereo not given), the inhibition is 44.9% (inactive).

Turning to `COc1ccc([C@H]2CC(=O)C=C(/C=C/c3ccc(Cl)cc3)C2)cc1`, the inhibition is 20.8% (inactive).

With `CCOc1ccc(CCN2C(=S)N([C@@H](CC(C)C)CN3CCC[C@@H]3CN3C(=S)NC[C@@H]3Cc3ccc(O)cc3)C[C@@H]2Cc2ccc(O)cc2)cc1`, the inhibition was 26.9% (inactive).

On to `COc1ccc(CNC(=O)CN(c2ccc(OC)c(Cl)c2)S(=O)(=O)c2ccc(C)cc2)cc1`, for which the inhibition was 6.43% (inactive).

Take `Cc1nc(-c2ccccc2)sc1C(=O)/C=C/c1ccccc1`: the inhibition is 52.2% (active).

As for `CCCC1CCC(=NNC(=S)NCCc2ccccc2)CC1` (stereo not given), the inhibition is 23.4% (inactive).

On to `CC(C)Cn1c(N2CCN(C(=O)/C=C/c3ccccc3)CC2)nc2ccccc21`, for which the inhibition was 41.6% (inactive).

Consider `CCOC(=O)N1CCN(C(=O)COc2ccc(Cl)cc2C)CC1`, for which the inhibition is 30.2% (inactive).

Take `CC(C)Cc1ccc(-c2cc3nc(NCc4cccc(Cl)c4)ccn3n2)cc1`: the inhibition is 51.8% (active).

Consider `COc1ccc(-c2nc(N)ncc2-c2ccc(Cl)cc2)c(O)c1`, for which the inhibition is 58.9% (active).

As to `Cc1cccc(-n2c(O)c(C=Nc3ccccc3N)c(=O)[nH]c2=O)c1`, the inhibition was 13.2% (inactive).

`CC1CCc2sc3nc(N4CCN(CCO)CC4)n4ncnc4c3c2C1` (stereo not given): the inhibition was 67.9% (active).

Turning to `COc1ccccc1N1CCN(C(=O)c2cc(-c3ccc(Br)cc3)on2)CC1`, the inhibition is 20.4% (inactive).

As for `COc1ccc(OCC(=O)N2CCN(C(=O)c3cccs3)CC2)cc1`, the inhibition was 30.8% (inactive).

On to `CCC(c1nnc(SCC(=O)NNC(=O)c2ccccc2)n1Cc1ccccc1)N(C)C` (stereo not given), for which the inhibition was 35.9% (inactive).

With `Cc1ccc(O/C=C2\OC(=O)c3ccccc32)cc1`, the inhibition was 16% (inactive).

`COc1ccc(OCC(=O)N2CCN(C(=O)COc3ccccc3)CC2)cc1`: the inhibition was 24.9% (inactive).
